Data on 53 compounds can be found in ChEMBL document CHEMBL4513216, “Probing the Open Global Health Chemical Diversity Library for Multistage-Active Starting Points for Next-Generation Antimalarials” (ACS Infect Dis, 2020).

Out of some 65,000 compounds screened, about 2,100 (3.2%) showed an effect of 50% or more. The median lay at about -52%. For the sample, strong results were picked, then their nearest neighbours and some compounds at random.

This experiment concerns Plasmodium falciparum. Put plainly: Screen against P. falciparum Asexual Blood Stage (ABS), at 5uM. Type of experiment: functional, Dd2. Conditions: tested at 5 uM.
As for `Cc1cc(Cc2ccccc2C)cc(C2CCCNC2)n1` (stereo not drawn), the INHIBITION was 78.9%. As for `c1ccc(OC[C@]23COC[C@H]2CN(C2CCOCC2)C3)nc1`, the figure is 2.04%.

With `Cc1noc(C)c1CN1CCO[C@H]2[C@H](Oc3ccccn3)CC[C@@H]21`, the INHIBITION is recorded as -42.5%. Consider `Cc1cc(C2CCC2)nc(NCCC23CCCN2CCC3)n1`, for which the INHIBITION was determined as 12.6%. As to `Cc1noc(C)c1CN1C[C@@H]2CC(F)(F)C[C@@H]2C1`, the INHIBITION was -59.4%. With `CC(C)COc1ccc(C2SCC(=O)Nc3c2c(=O)[nH]n3C(C)C)cc1` (stereo not drawn), the INHIBITION is listed as -35.2%. For the compound `Fc1ccccc1C1(CNC2CCOC3(CCOCC3)C2)CCCC1` (stereo not drawn), the INHIBITION stood at 76.3%.

As to `Cc1noc(C)c1C(=O)N1CCC2(CC1)c1nc[nH]c1CCN2C`, the INHIBITION was -42.4%.

`Cc1cccc(CO[C@@H]2CC[C@H]3[C@H]2OCCN3Cc2ccsc2)n1`: the INHIBITION is -46.8%.

In the case of `Cc1cc(N2CCCC(O)(CN(C)C)C2)c2cc3c(cc2n1)OCO3` (stereo not drawn), the INHIBITION amounted to 80.2%.

For `Fc1ccc(COCC2CCN(Cc3ccccn3)CC2)cc1`, the INHIBITION worked out at 78.8%. For the compound `O=C(Cc1c(F)cccc1F)N1CCN(CC(=O)N2CCCC2)CC1`, the INHIBITION was -130%.

For the compound `Cc1nc(NCCC23CCCN2CCC3)cc(C2CCCNC2)n1` (stereo not drawn), the INHIBITION came to -29.1%.

Take `CO[C@@H]1CC[C@H]2[C@H]1OCCN2Cc1ccccn1`: the INHIBITION is on record as -64.6%. The same measure for `CN(Cc1ccco1)C[C@H]1OC[C@@H]2CCN(Cc3ccccn3)C[C@@H]21`: 71.1%; for `Cc1cnc(N2CCCC3(CCCN3CC(=O)N(C)C)C2)nc1` (stereo not drawn): -98.2%; for `Cn1cc(CN2CCC[C@]3(C[C@H](Oc4ccccn4)CO3)C2)cn1`: -23.8%. Consider `CN(C)CCN1CCN(CC2CC2)c2ncccc2C1`, for which the INHIBITION amounted to 10.4%. For the compound `COc1cc(Oc2ncccc2C(F)(F)F)ccc1CN1CCCC1`, the INHIBITION came out at 79.4%. Consider `CCn1cc(CN2CCCN(C(=O)Cc3ccc(C)nc3)CC2)cn1`, for which the INHIBITION is reported as -14.8%. On to `O=C(Nc1cccnc1)[C@@H]1C[C@H]2OCC[C@H]2N(Cc2nccs2)C1`, for which the INHIBITION is recorded as -80.7%.

With `Cc1nn(C)c2ncc(S(=O)(=O)N3CCCN4CCCC4C3)cc12` (stereo not drawn), the INHIBITION is -18.1%. As for `Cc1cccc(Cc2cc(C)nc(C3CCCNC3)c2)c1` (stereo not drawn), the figure is 80.1%; as for `CCn1cc(CN2CCCC(COc3ccccc3F)C2)cn1` (stereo not drawn), 72.7%; as for `CN(C)C(=O)CN1CCN(C(=O)Cc2csc(-c3ncccn3)n2)CC1`, 6.7%. `Cc1ccccc1CNCc1cc(Cl)ccc1O`: the INHIBITION is reported as 75.4%. As for `O=C1CCCN1CCN1CC=C(c2cnn(C3CCS(=O)(=O)C3)c2)CC1` (stereo not drawn), the INHIBITION is recorded as -88.6%. On to `c1cncc(COC[C@H]2CC[C@H]3[C@H](CCN3Cc3nccs3)O2)c1`, for which the INHIBITION is given as -35.5%. As for `Cc1cc(N2CCC(O)(CN(C)C)C2)c2cc3c(cc2n1)OCO3` (stereo not drawn), the figure is 89.9%. As to `Cc1cccc(CN2CCCC23CCNC3)n1` (stereo not drawn), the INHIBITION was 15.6%. As for `c1cncc(O[C@H]2CC[C@H]3[C@H]2OCCN3C2CCCC2)c1`, the figure is -36.8%; as for `Cc1nc(CC(=O)N(C)C2CCCN(CCc3ccccc3)C2)cs1` (stereo not drawn), -42.4%; as for `CO[C@@H]1CCN(Cc2ccccn2)[C@@H]2CN(Cc3ccco3)C[C@@H]21`, 81.6%. As for `Cn1cc(CN2C[C@@H]3[C@@H](C2)OCC(=O)N3Cc2ccncc2)cn1`, the figure is -72.9%; as for `CC(C)NC(=O)[C@H]1CN(Cc2ccccc2)C[C@@H]1C(=O)c1ccccc1`, -90.6%.

For `Cc1cccc(CN2CC3C[C@]3(NC(=O)c3ccco3)C2)n1` (stereo partly drawn), the INHIBITION is -83.2%. Consider `CCn1cc(CN2CCCN(C(=O)Cc3cccs3)CC2)cn1`, for which the INHIBITION is given as -85.9%.

`CCn1ccnc1CN(C)C1CCCN(Cc2ccccc2F)C1` (stereo not drawn): the INHIBITION is 70.4%. Turning to `Cc1ccc(CN2CC[C@@H]3[C@@H]2CCN3C(=O)Cc2cccs2)o1`, the INHIBITION was found to be -34.3%. As for `Cc1ncc(CN(C)C2CCCN(CCc3ccccc3)C2)n1C` (stereo not drawn), the figure is 90%; as for `CN(C)CC(=O)N1C[C@H]2CCC[C@@]2(COc2ccccn2)C1`, 84.9%; as for `Cc1noc(C)c1CN1CC[C@@H]2O[C@H](COCC3CC3)CC[C@@H]21`, -4.95%. As for `Cc1[nH]c(C2(N)CCCCC2)nc(=O)c1C`, the figure is -60%; as for `O=C(O)[C@@H]1CN(CC2CCC2)C[C@H]1c1ccc(F)cc1`, -73.4%; as for `O=C1NCC[C@]12CN(Cc1ccncc1)C[C@H]2c1ccccc1`, -70.3%. As for `CCN(CC)CCN1CCO[C@H]2[C@@H](OCc3ccncc3)CC[C@@H]21`, the figure is -18.1%.

In the case of `CN(C)CCN(C(=O)Cc1ccc2c(c1)OCCO2)C1CCN(C)CC1`, the INHIBITION is -48.3%.

`Brc1ccc(CN2CCC(NCc3ncc[nH]3)CC2)cc1`: the INHIBITION is on record as 83.5%. As to `O=C(N[C@H]1CN(Cc2cccs2)[C@@H]2CCCO[C@H]12)c1cccnc1`, the INHIBITION is listed as -57.9%. The same measure for `CC(C)=CCN1CCC2(CC1)CC(=O)N(Cc1cc(F)cc(F)c1)C2`: 75%. For the compound `COc1cc(N2CCC[C@]3(C(=O)O)CN(C(C)C)C[C@@H]3C2)ncn1`, the INHIBITION was -85.1%. The same measure for `c1cncc(OC[C@]23COC[C@H]2CN(C2CCC2)C3)c1`: -4.29%; for `Cc1cc(NC2CC3(CCN(Cc4cscn4)C3)C2)ncn1` (stereo not drawn): 19.4%.
